# Measurements: article PMC5540273 (PLoS ONE, 2017)
# What was measured:
# YES = test system: T1, YES
# T1 construct: gene YES1
# AAK1 = conditions: concentration: 1 μM, replicates: in singlicate; n = 1
# ABL1-nonphosphorylated = conditions: concentration: 1 μM, replicates: in singlicate; n = 1
# ABL1-phosphorylated = conditions: concentration: 1 μM, replicates: in singlicate; n = 1
# ABL2 = conditions: concentration: 1 μM, replicates: in singlicate; n = 1
# YSK4 = test system: T2, YSK4
# T2 construct: gene MAP3K19
# YANK2 = test system: T3, YANK2
# T3 construct: gene STK32B
# p38-gamma = test system: T4, p38-gamma
# T4 construct: gene MAPK12
# 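For %Inh in this document: KINOMEscan kinase panel screen.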
# 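For Kd in this document: kd values determined as follow-up on hits from a single-replicate KINOMEscan panel screen.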
compound,measurement,setting,value
COc1cc(OC)cc(-c2cc3cnc(N)nc3nc2NC(=O)NC(C)(C)C)c1,Kd,YES,> 10 µM
same,%Inh,AAK1,15%
same,%Inh,ABL1-nonphosphorylated,39%
same,%Inh,ABL1-phosphorylated,0%
same,%Inh,ABL2,0%
Cc1ccccc1COc1cc(-n2cnc3cc(Cl)ccc32)sc1C(N)=O [GW813349],%Inh,AAK1,2%
same,%Inh,ABL1-nonphosphorylated,9%
same,%Inh,ABL1-phosphorylated,14%
same,%Inh,ABL2,13%
Nc1ncnc2c1ncn2-c1cccc(F)c1 [SKF-97560],%Inh,AAK1,0%
same,%Inh,ABL1-nonphosphorylated,9%
same,%Inh,ABL1-phosphorylated,14%
same,%Inh,ABL2,8%
O=C(Nc1n[nH]c2cc(-c3ccccc3F)ccc12)C1CC1 [SB-733371],Kd,YSK4,0.2 µM
same,%Inh,AAK1,9%
same,%Inh,ABL1-nonphosphorylated,46%
same,%Inh,ABL1-phosphorylated,21%
same,%Inh,ABL2,9%
Nc1ncnc2c1ncn2-c1cccc2ccccc12 [SKF-97184],Kd,YANK2,> 10 µM
same,%Inh,AAK1,0%
same,%Inh,ABL1-nonphosphorylated,46%
same,%Inh,ABL1-phosphorylated,26%
same,%Inh,ABL2,0%
CN1C(=O)C(Nc2ccccc2)=C(c2ccccc2)C1=O [SB-300079],%Inh,AAK1,0%
same,%Inh,ABL1-nonphosphorylated,0%
same,%Inh,ABL1-phosphorylated,6%
same,%Inh,ABL2,0%
Cc1cccc(-c2nc(Nc3ccc4c(cnn4C)c3)c3ccccc3n2)n1 [GW876731],%Inh,AAK1,0%
same,%Inh,ABL1-nonphosphorylated,0%
same,%Inh,ABL1-phosphorylated,0%
same,%Inh,ABL2,0%
COc1cc2ncn(-c3cc(OCc4ccc(S(C)(=O)=O)cc4)c(C(N)=O)s3)c2cc1OC [GW869979],%Inh,AAK1,0%
same,%Inh,ABL1-nonphosphorylated,0%
same,%Inh,ABL1-phosphorylated,13%
same,%Inh,ABL2,14%
CCc1nc(-c2cccc(C)c2)c(-c2ccncc2)s1,%Inh,AAK1,0%
same,%Inh,ABL1-nonphosphorylated,60%
same,%Inh,ABL1-phosphorylated,11%
same,%Inh,ABL2,6%
COC(=O)c1c(-c2ccccc2)c2cc(Br)ccc2c(=O)n1Cc1ccc(NC(=O)CCC(=O)O)cc1,%Inh,AAK1,13%
same,%Inh,ABL1-nonphosphorylated,38%
same,%Inh,ABL1-phosphorylated,0%
same,%Inh,ABL2,18%
O=C(Nc1n[nH]c2nc(-c3ccccc3)c(Cl)cc12)C1CC1 [SB-734909],Kd,YSK4,7.7 µM
same,%Inh,AAK1,28%
same,%Inh,ABL1-nonphosphorylated,76%
same,%Inh,ABL1-phosphorylated,57%
same,%Inh,ABL2,0%
Cc1cccc(-c2cc(-c3c[nH]nc3-c3ccccn3)ccn2)c1 [GW679395],%Inh,AAK1,14%
same,%Inh,ABL1-nonphosphorylated,68%
same,%Inh,ABL1-phosphorylated,29%
same,%Inh,ABL2,48%
COC(=O)c1c(-c2ccccc2)c2cc(Br)ccc2c(=O)n1Cc1ccc(S(C)(=O)=O)cc1,%Inh,AAK1,27%
same,%Inh,ABL1-nonphosphorylated,25%
same,%Inh,ABL1-phosphorylated,9%
same,%Inh,ABL2,32%
Nc1nc(N)c2nc(-c3ccccc3)[nH]c2n1 [SKF-12778],%Inh,AAK1,23%
same,%Inh,ABL1-nonphosphorylated,18%
same,%Inh,ABL1-phosphorylated,15%
same,%Inh,ABL2,9%
CCn1c(-c2nonc2N)nc2ccccc21 [SB-693162/GW549034],Kd,YSK4,0.01 µM
same,%Inh,AAK1,29%
same,%Inh,ABL1-nonphosphorylated,53%
same,%Inh,ABL1-phosphorylated,27%
same,%Inh,ABL2,0%
Cc1ccc(-c2ccc3c(ccc4sc5c(c43)NC[C@@H](C)N=C5N(C)C)n2)cn1,%Inh,AAK1,0%
same,%Inh,ABL1-nonphosphorylated,0%
same,%Inh,ABL1-phosphorylated,0%
same,%Inh,ABL2,0%
CCC(=O)c1c(-c2ccccc2)c2cc(Cl)ccc2c(=O)n1Cc1cc(S(C)(=O)=O)n(CC(N)=O)n1,%Inh,AAK1,0%
same,%Inh,ABL1-nonphosphorylated,44%
same,%Inh,ABL1-phosphorylated,9%
same,%Inh,ABL2,0%
COc1cc2ncn(-c3cc(OCc4ccncc4)c(C(N)=O)s3)c2cc1OC [GSK336313],%Inh,AAK1,58%
same,%Inh,ABL1-nonphosphorylated,0%
same,%Inh,ABL1-phosphorylated,7%
same,%Inh,ABL2,0%
COc1ccc(CNC(=O)NC2CCN(c3ccnc(Nc4ccc(F)cc4)n3)C2)cc1 (stereo not drawn) [GSK1379706],%Inh,AAK1,32%
same,%Inh,ABL1-nonphosphorylated,0%
same,%Inh,ABL1-phosphorylated,0%
same,%Inh,ABL2,2%
CCn1c(-c2ccoc2)nc2cnccc21 [SB-733887],%Inh,AAK1,1%
same,%Inh,ABL1-nonphosphorylated,1%
same,%Inh,ABL1-phosphorylated,17%
same,%Inh,ABL2,10%
COc1ccc(-n2cnc3c(N)ncnc32)cc1 [SKF-97236],%Inh,AAK1,15%
same,%Inh,ABL1-nonphosphorylated,28%
same,%Inh,ABL1-phosphorylated,1%
same,%Inh,ABL2,10%
CCCC(=O)Nc1n[nH]c2ncc(-c3cccc4ccccc34)cc12 [SB-642057],%Inh,AAK1,27%
same,%Inh,ABL1-nonphosphorylated,0%
same,%Inh,ABL1-phosphorylated,27%
same,%Inh,ABL2,11%
CN(C)c1cc(-c2ccc3c(N)n[nH]c3c2)nc(N)n1 [GSK2219329],Kd,ZAK,> 10 µM
same,%Inh,AAK1,10%
same,%Inh,ABL1-nonphosphorylated,0%
same,%Inh,ABL1-phosphorylated,0%
same,%Inh,ABL2,0%
Cc1nnc(-c2ccc(C)c(-c3ccc(C(=O)O)cc3)c2)o1 [GW608005],%Inh,AAK1,0%
same,%Inh,ABL1-nonphosphorylated,0%
same,%Inh,ABL1-phosphorylated,0%
same,%Inh,ABL2,0%
COc1ccc(-c2cc3c(C)nc(N)nc3n([C@H]3CC[C@H](O)CC3)c2=O)cn1,Kd,p38-gamma,> 10 µM
same,%Inh,AAK1,0%
same,%Inh,ABL1-nonphosphorylated,0%
same,%Inh,ABL1-phosphorylated,0%
same,%Inh,ABL2,0%
Cl.NS(=O)(=O)c1cccc(Nc2cc(-c3ccc(F)cc3)n[nH]2)c1 [GW824645],%Inh,AAK1,9%
same,%Inh,ABL1-nonphosphorylated,5%
same,%Inh,ABL1-phosphorylated,24%
same,%Inh,ABL2,0%
